A number with no mark means an inactive call. Results filed as inconclusive are left out. A call without a number means that no potency is given here. Calls of active or inactive are those of the source. Unless noted, calls come from the whole dose curve; as a rule, active = well fitted curve in the direction sought with a large enough effect in the repeat runs; inconclusive = weak or mixed curves; inactive = no such curve, though single readings can be large; an effect the other way counts as inactive or inconclusive.
Assays:
[1] = qHTS assay for small molecule agonists of the p53 signaling pathway (AID 651631; calls by dose curve; note: nearly all actives have a fitted effect of over 15% in size)
Method in brief: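 Testing took place in human colorectal HCT-116 cells with stable p53RE-driven beta-lactamase. After 16 h of compound exposure at 37 °C, a FRET substrate was added and fluorescence recorded 2 h later.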

[2] = qHTS assay for small molecules that induce genotoxicity in human embryonic kidney cells expressing luciferase-tagged ATAD5 (AID 651632); note: nearly all actives have a fitted effect of over 15% in size
Method in brief: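 Cells were seeded at 2,000 per well, dosed with compound, and incubated 16 hr at 37C in 5% CO2. Luciferase activity was then quantified after a 30 min room-temperature incubation with Amplite.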

[3] = qHTS assay for small molecule agonists of the p53 signaling pathway - cell viability (AID 651633; calls by dose curve; note: series mostly up to about 83 µM; nearly all actives have a fitted effect of over 30% in size)
Method in brief: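 Viability counter-read: CellTiter-Glo luminescence (30 min, room temperature) in the same p53RE-bla plates. These plates had been exposed to compounds for 16 h at 37 C.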

[4] = qHTS assay for small molecules that induce genotoxicity in human embryonic kidney cells expressing luciferase-tagged ATAD5 - cell viability (AID 651634; calls by dose curve; note: nearly all actives have a fitted effect of over 25% in size)
Method in brief: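 Cells (HEK293T, luciferase-tagged ATAD5) are seeded at 2,000 per well, dosed with compound or DMSO vehicle, and incubated 15.5 hr at 37C and 5% CO2. CellTiter-Fluor is added for 30 min before fluorescence is measured.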

[5] = qHTS assay for small molecule disruptors of the mitochondrial membrane potential - cell viability (AID 720634; calls by dose curve;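 note: human HepG2 liver cancer cells; series mostly up to about 83 µM; nearly all actives have a fitted effect of over 20% in size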)
Method in brief: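 Cytotoxicity was measured by ATP quantitation in HepG2 wells that had first been treated with compound for 1 hr and stained with m-MPI dye; CellTiter-Glo incubation was 30 min at room temperature.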

[6] = qHTS assay to test for compound auto fluorescence at 590 nm (red) in HepG2 cells (AID 720674)
Method in brief: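 1 hr compound incubation on HepG2 cells, 37 C, 5% CO2; plate read ex 540 nm / em 590 nm; intensities reported as Rose Bengal sodium equivalents.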

[7] = qHTS assay to test for compound auto fluorescence at 460 nm (blue) in HEK293 cells (AID 720678)
Method in brief: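 After cell attachment (4-5 hr, 37C), compounds were pinned onto HEK293 monolayers in 10% dialyzed FBS medium. The blue channel (405/460 nm) was read following overnight culture. Equivalency was calculated against triamterene.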

[8] = qHTS assay to test for compound auto fluorescence at 590 nm (red) in HEK293 cells (AID 720679)
Method in brief: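 Plates of HEK293 cells (10% dialyzed FBS) are treated with 23 nL compound or DMSO vehicle after a 4-5 hr attachment period, incubated overnight at 37C, and read for red fluorescence at 540/590nm.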

[9] = qHTS assay to test for compound auto fluorescence at 535 nm (green) in HEK293 cells (AID 720680)
[10] = qHTS assay to test for compound auto fluorescence at 460 nm (blue) in HEK293 cell free culture (AID 720681)
Method in brief: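 Blue fluorescence (Ex 405/Em 460 nm, triamterene-equivalent) was read immediately after pin transfer of compound or DMSO into medium (DMEM, 10% FBS) without cells.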

[11] = qHTS assay to test for compound auto fluorescence at 535 nm (green) in HEK293 cell free culture (AID 720682)
Method in brief: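 DMEM + 10% FBS, cell-free; cpd or DMSO pinned in; Ex485/Em535 read; output as fluorescein-equivalent signal.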

[12] = qHTS assay to test for compound auto fluorescence at 590 nm (red) in HEK293 cell free culture (AID 720683)
Method in brief: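 Red-channel autofluorescence of compounds in culture medium (DMEM, 10% FBS), no cells, measured at 540/590 nm. Rose Bengal sodium is the reference fluorophore for equivalence.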

[13] = qHTS assay to test for compound auto fluorescence at 590 nm (red) in HepG2 cell free culture (AID 720684)
Method in brief: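 No cells present: MEM + 10% FBS only. Compound pinned in, red label read (540/590 nm). Activity = fluorescence equivalent to Rose Bengal sodium.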

[14] = qHTS assay to test for compound auto fluorescence at 460 nm (blue) in HepG2 cell free culture (AID 720685)
Method in brief: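 Cell-free plates of MEM plus 10% FBS received 23 nL compound or DMSO vehicle; blue-channel (405/460 nm) intensity scored against triamterene as reference fluorophore.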

[15] = qHTS assay to test for compound auto fluorescence at 535 nm (green) in HepG2 cell free culture (AID 720686)
[16] = qHTS assay to test for compound auto fluorescence at 460 nm (blue) in HepG2 cells (AID 720687)
Method in brief: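 Blue-channel autofluorescence (Ex/Em 405/460 nm, triamterene-equivalent) was measured after 1 hr compound exposure at 37 C, 5% CO2. Cells were HepG2, plated overnight at 37 C in MEM plus 10% FBS.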

[17] = biological target: Glucocorticoid receptor (Homo sapiens) (UniProt P04150); assay: qHTS assay to identify small molecule agonists of the glucocorticoid receptor (GR) signaling pathway (AID 720691; active = well fitted activation curve with a large enough effect in the signal ratio in the repeat runs, not every such curve was filed as active; the % refers to the signal ratio)
Chain of Glucocorticoid receptor (Homo sapiens) (P04150 whole entry, looked up): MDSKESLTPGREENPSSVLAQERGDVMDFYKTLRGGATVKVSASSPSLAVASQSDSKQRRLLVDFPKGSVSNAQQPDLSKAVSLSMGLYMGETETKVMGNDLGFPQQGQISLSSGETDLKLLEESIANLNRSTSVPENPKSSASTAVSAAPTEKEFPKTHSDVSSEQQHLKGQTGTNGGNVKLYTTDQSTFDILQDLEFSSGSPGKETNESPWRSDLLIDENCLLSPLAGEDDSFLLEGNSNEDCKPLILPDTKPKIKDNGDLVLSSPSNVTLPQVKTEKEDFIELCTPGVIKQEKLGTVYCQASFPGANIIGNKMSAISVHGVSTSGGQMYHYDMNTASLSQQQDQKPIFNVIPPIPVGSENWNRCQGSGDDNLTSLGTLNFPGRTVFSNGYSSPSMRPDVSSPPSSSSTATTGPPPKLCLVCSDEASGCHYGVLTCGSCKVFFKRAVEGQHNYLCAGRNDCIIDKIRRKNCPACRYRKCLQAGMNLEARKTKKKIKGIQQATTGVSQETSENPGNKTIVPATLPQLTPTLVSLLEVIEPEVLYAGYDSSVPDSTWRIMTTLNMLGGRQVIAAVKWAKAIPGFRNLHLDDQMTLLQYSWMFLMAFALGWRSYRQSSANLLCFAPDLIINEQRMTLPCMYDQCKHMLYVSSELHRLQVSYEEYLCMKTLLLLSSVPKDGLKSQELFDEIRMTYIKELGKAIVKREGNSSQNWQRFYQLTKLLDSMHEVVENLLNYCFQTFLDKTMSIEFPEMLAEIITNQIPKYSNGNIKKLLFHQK
Method in brief: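 Steps: seed GR-bla HeLa cells, incubate 4 h at 37 C/5% CO2; pin-transfer DMSO-dissolved compounds; incubate 18 h at 37 C; add LiveBLAzer B/G FRET substrate; after 2 h at room temperature, measure fluorescence.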

[18] = biological target: Glucocorticoid receptor (Homo sapiens) (UniProt P04150); assay: qHTS assay to identify small molecule antagonists of the glucocorticoid receptor (GR) signaling pathway (AID 720692; active = well fitted inhibition curve with a large enough effect in the signal ratio in the repeat runs, not every such curve was filed as active; the % refers to the signal ratio)
Method in brief: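 Antagonism was scored as loss of dexamethasone-driven (5 nM final) reporter signal in HeLa cells bearing a glucocorticoid response element–beta-lactamase construct, after 18 h compound exposure at 37 C and 2 h FRET substrate loading.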

[19] = qHTS assay to test for compound auto fluorescence at 535 nm (green) in HepG2 cells (AID 720675)
[20] = qHTS assay for small molecule disruptors of the mitochondrial membrane potential (AID 720635); note: potency is the fitted concentration of half-maximal effect
Method in brief: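 Mitochondrial membrane potential tracked with Mito-MPS dye, red aggregates (ex 540/em 590 nm) against green monomers (ex 490/em 535 nm). Compound treatment 1 hr at 37C, dye 30 min in HepG2.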

SMILES | Potency [1] | Potency [2] | Potency [3] | Potency [4] | Potency [5] | outcome [6] | Potency [7] | outcome [8] | outcome [9] | Potency [10] | outcome [11] | outcome [12] | outcome [13] | outcome [14] | outcome [15] | outcome [16] | Potency [17] | Potency [18] | outcome [19] | Potency [20]
O=C(O)c1cccc(C(=O)O)c1C(=O)O | inactive | inactive | inactive | inactive | inactive | inactive | inactive | inactive | inactive | inactive | inactive | inactive | inactive | inactive | inactive | inactive | inactive | inactive | – | –
O=C(OCCOCCOCCOC(=O)c1ccccc1)c1ccccc1 | inactive | inactive | inactive | inactive | – | inactive | inactive | inactive | inactive | inactive | inactive | inactive | inactive | inactive | inactive | inactive | inactive | inactive | inactive | –
CCOC(=O)CC(O)(CC(=O)OCC)C(=O)OCC | inactive | inactive | inactive | inactive | – | inactive | inactive | inactive | inactive | – | inactive | inactive | inactive | inactive | inactive | inactive | inactive | inactive | inactive | –
CCCCCCOC(=O)c1ccccc1 | inactive | inactive | inactive | inactive | – | inactive | – | inactive | inactive | inactive | inactive | – | inactive | – | inactive | inactive | – | inactive | – | inactive
O=C(OC1C[C@H]2CC[C@@H](C1)[N+]21CCCC1)C(O)(c1ccccc1)c1ccccc1 (some centres undefined) | inactive | inactive | inactive | inactive | – | inactive | inactive | inactive | inactive | inactive | inactive | inactive | inactive | inactive | inactive | inactive | – | – | inactive | inactive
COc1ccc(C(=O)Nc2ccccc2)cc1[N+](=O)[O-] | inactive | inactive | inactive | inactive | – | inactive | – | inactive | inactive | inactive | inactive | inactive | inactive | inactive | inactive | inactive | inactive | inactive | inactive | 2.75 µM (active)
[O-][n+]1ccc(Cl)cc1 | inactive | inactive | inactive | inactive | inactive | inactive | inactive | inactive | inactive | inactive | inactive | inactive | inactive | inactive | inactive | inactive | – | inactive | – | –

Source: PubChem BioAssay (Tox21)
